Results published in PubChem BioAssay AID1531 (NMMLSC, 2009).
Among all 290,000 compounds or so, about 3,300 (1.1%) were called active. No stated cut-off is given here; in the data, active means binding response below about 67% or above about 130%; inconclusive means no clear call, values can overlap the other calls; inactive means in between. This excerpt belongs to a sample that is enriched for actives.

Each molecule was assayed against Mitogen-activated protein kinase kinase kinase 2 (Homo sapiens) (UniProt Q9Y2U5) (assay: wildtype MEKK2 PB1-MEK5 interaction, increase or decrease – biochemical, multiplex bead flow cytometry, Alexa488-MEK5, primary screen (AID 1531)). Settings: Alexa488-MEK5 binding to MEKK2 WT, at 10 µM, actives lie on both sides.
`Cc1ccc(N(CC(=O)NC2CCCCC2)C(=O)CCCC(=O)Nc2ccccn2)c(C)c1` was tested, and the binding response (% of control) was 105% (inactive). For `CCOc1ccc(S(=O)(=O)N(CC(=O)O)c2ccccc2)cc1`, the binding response (% of control) was 6% [inhibitor] (active). In the case of `CN1C(=O)C2(OCCCO2)c2cc(Cl)ccc21`, the binding response (% of control) is reported as 109% (inactive). With `Cc1ccc(CN(CC(=O)NC2CCCCC2)C(=O)c2csnn2)cc1` the binding response (% of control) was 104% (inactive). `CCC(C(=O)NCc1cccnc1)n1nc(C)c2sc3ccccc3c2c1=O` (stereo not given) was tested, and the binding response (% of control) was 103% (inactive). For `O=C(COc1ccc2ccc(=O)oc2c1)NCC(O)c1ccccc1` (stereo not given), the binding response (% of control) was 104% (inactive). In the case of `Cc1cccc(OCC(=O)NCC(=O)N/N=C/c2ccc(N(C)C)cc2)c1`, the binding response (% of control) is reported as 106% (inactive). With `CCOC(=O)c1ccc(N2C(=O)CC(N3CCC(C(=O)OCC)CC3)C2=O)cc1` (stereo not given) the binding response (% of control) was 105% (inactive). With `CCOc1ccc(NC(=O)Nc2ccc(N(C)C(C)=O)cc2)cc1` the binding response (% of control) was 97% (inactive). For `Cc1cccc(Nc2nc(NCCO)nc(N3CCCC3)n2)c1`, the binding response (% of control) was 109% (inactive). With `Cc1ccc(SCC(=O)NNC(=O)c2ccc(S(C)(=O)=O)cc2)cc1` the binding response (% of control) was 102% (inactive). With `COc1ccc(Cn2c(-c3ccc(Cl)cc3)c[n+]3ccccc23)cc1` the binding response (% of control) was 112% (inactive). With `Clc1ccc2nc(-c3ccccc3)nc(C(Cl)Cl)c2c1` the binding response (% of control) was 90% (inactive). With `CC(C)(C)NC(=O)Cn1cnc2cc([N+](=O)[O-])ccc2c1=O` the binding response (% of control) was 88% (inactive). In the case of `CC(C)(C)c1ccccc1NC(=O)CN1C(=O)NC2(CCCC2)C1=O`, the binding response (% of control) is reported as 100% (inactive). For `CCOc1ccc(C)cc1S(=O)(=O)NC1CCCCCC1`, the binding response (% of control) was 106% (inactive). `Cc1cc(C(=O)NCCCc2ccccc2)no1` was tested, and the binding response (% of control) was 99% (inactive). With `CCOc1ccc(N(CC(=O)NCCc2ccc(F)cc2)S(=O)(=O)c2ccccc2)cc1` the binding response (% of control) was 96% (inactive). In the case of `Cc1ccc(CNS(=O)(=O)c2ccc3c(c2)N(C)CCO3)cc1`, the binding response (% of control) is reported as 94% (inactive). With `CN1CCC(CN)(N2CCN(c3ccccc3)CC2)CC1` the binding response (% of control) was 146% (active). `CC(=O)N1c2ccc(S(=O)(=O)N3CCC(C(=O)NCc4ccc(F)cc4)CC3)cc2CC1C` (stereo not given) was tested, and the binding response (% of control) was 99% (inactive). `CCCCCCCCCCOC(=O)Cn1c(COc2ccc(C)cc2)[n+](C)c2ccccc21` was tested, and the binding response (% of control) was 319% (active). With `COc1ccccc1N1CCN(c2nc(C)cc(=O)[nH]2)CC1` the binding response (% of control) was 107% (inactive). For `CCc1cccc(C)c1NC(=S)N(CCCN1CCN(C)CC1)Cc1cccs1`, the binding response (% of control) was 100% (inactive). For `CN(Cc1ccccc1)C(=O)C(=O)c1cn(CC(=O)N2CCCC2)c2ccccc12`, the binding response (% of control) was 106% (inactive). `Cc1nc2ccccc2nc1N/N=C/c1ccc(O)cc1O` was tested, and the binding response (% of control) was 101% (inactive). For `O=C(NCC(=O)N(c1ccccc1)C(C(=O)NCC1CCCO1)c1ccccc1)c1cccs1` (stereo not given), the binding response (% of control) was 103% (inactive). In the case of `CC(=O)c1cccc(NC(=O)CN2C(=O)c3cccnc3Oc3ccc(Cl)cc32)c1`, the binding response (% of control) is reported as 68% [inhibitor] (active). With `O=C(CN1CCc2ccccc21)NC(c1ccccc1)c1ccccc1` the binding response (% of control) was 95% (inactive). For `O=C(Nc1ccccc1Cl)NC1(C(=O)N2CCOCC2)CCCCC1`, the binding response (% of control) was 96% (inactive). `CC(Oc1cccc(Cl)c1)C(=O)NC1CC(C)(C)NC(C)(C)C1` (stereo not given) was tested, and the binding response (% of control) was 107% (inactive). With `COc1ccc(CNc2nc3c(c(=O)[nH]c(=O)n3C)n2Cc2ccccc2)cc1` the binding response (% of control) was 109% (inactive). `Cc1cc(C)cc(N(CC(=O)NC2CCCC2)C(=O)CCC(=O)Nc2cc(C)on2)c1` was tested, and the binding response (% of control) was 96% (inactive). With `Oc1ccc(-n2nnnc2SCc2c(F)cccc2Cl)cc1` the binding response (% of control) was 98% (inactive). For `Cc1ccc(S(=O)(=O)/N=S(\C)C(C)C)cc1` (stereo not given), the binding response (% of control) was 2% [inhibitor] (active). With `CC(C)(C)n1nnnc1C(c1ccccc1F)N1CCN(C(=O)c2ccco2)CC1` (stereo not given) the binding response (% of control) was 99% (inactive). `O=C(O)c1ccccc1-c1ccccc1C(=O)NCCc1ccccc1` was tested, and the binding response (% of control) was 100% (inactive). In the case of `CCOc1ccc2nc(N(CCCN(C)C)C(=O)c3ccc(C(=O)c4ccccc4)cc3)sc2c1`, the binding response (% of control) is reported as 155% (active). `CCOC(=O)c1ccc(N2C(=O)CC(N3CCN(C(=O)c4ccccc4)CC3)C2=O)cc1` (stereo not given) was tested, and the binding response (% of control) was 96% (inactive). With `CC(C)(C)NC(=O)c1ccc(Cn2cc(C(F)(F)F)ccc2=O)cc1` the binding response (% of control) was 101% (inactive). With `COCCNc1cc(-c2ccccc2)nc2cc(-c3cccc(F)c3)nn12` the binding response (% of control) was 118% (inactive). In the case of `Cc1ccccc1OCC(O)CN1CCN(c2ccccn2)CC1` (stereo not given), the binding response (% of control) is reported as 99% (inactive). In the case of `Cc1c(C(=O)N2CCN(c3ccc(F)cc3)CC2)oc2c1C(=O)CCC2`, the binding response (% of control) is reported as 104% (inactive). For `Cc1ccc(C23CC4CC(CC(C(=O)NCC(=O)O)(C4)C2)C3)cc1`, the binding response (% of control) was 105% (inactive). `CCCCN(CC)C(=O)c1ccc2c(c1)OCO2` was tested, and the binding response (% of control) was 100% (inactive). For `C#CCOc1ccc(/C=C2/C(=O)ON=C2C)cc1OCC`, the binding response (% of control) was 107% (inactive). With `COc1ccccc1C(C)NC(=O)Cc1ccsc1` (stereo not given) the binding response (% of control) was 104% (inactive). With `CCOc1ccc2nc(N(CCN(C)C)C(=O)c3ccc4ccccc4c3)sc2c1` the binding response (% of control) was 129% (inactive). With `C#CCOCCOCCOCCNc1nc(N2CCN(C(=O)[C@H](Cc3ccc(O)cc3)n3cc(C(N)CC(C)C)nn3)CC2)nc(N2CCN(C(=O)[C@H](CCC(=O)O)n3cc(C(N)[C@H](C)CC)nn3)CC2)n1` (stereo not given in full) the binding response (% of control) was 106% (inactive). `Cc1cc(NC(=O)COc2ccc(Cl)cc2Cl)n(CCC#N)n1` was tested, and the binding response (% of control) was 88% (inactive). `COc1ccc(CCNCc2c(-c3ccccc3)n(C)c3ccccc23)cc1` was tested, and the binding response (% of control) was 131% (inactive). `COc1cccc(/C=N/Nc2ncc(C(F)(F)F)cc2Cl)c1O` was tested, and the binding response (% of control) was 96% (inactive). For `N=c1c2c(-c3ccccc3)c(-c3ccccc3)oc2ncn1Cc1ccco1`, the binding response (% of control) was 92% (inactive). In the case of `O=C(NC1CCN(Cc2ccccc2)CC1)c1cc(Br)c(Br)[nH]1`, the binding response (% of control) is reported as 140% (active). With `COc1ccc(S(=O)(=O)NCCc2c[nH]c3ccccc23)cc1OC` the binding response (% of control) was 100% (inactive). With `COCCNC(=O)CN(Cc1ccco1)C(=O)CCC(=O)Nc1nccs1` the binding response (% of control) was 103% (inactive). For `CC(=O)N1c2ccc(S(=O)(=O)N3CCC(C(=O)N4CCN(c5ccccc5)CC4)CC3)cc2CC1C` (stereo not given), the binding response (% of control) was 102% (inactive). In the case of `CCn1cc(CN2CCC(n3nccc3NC(=O)CCCc3ccccc3)CC2)c(C)n1`, the binding response (% of control) is reported as 108% (inactive). For `O=C1Nc2cc(C(=O)N3CCN(c4ccc(F)cc4)CC3)ccc2NC1CSCc1cccc(F)c1` (stereo not given), the binding response (% of control) was 87% (inactive). With `O=C(Nc1cnn(Cc2ccc(Cl)cc2)c1)C1CCCC1` the binding response (% of control) was 110% (inactive). In the case of `CCC(C)C(=O)Nc1ccccc1N1CCN(c2ccc(F)cc2)CC1` (stereo not given), the binding response (% of control) is reported as 101% (inactive). `CC(C)(C)NCC(O)COc1cccc2[nH]c(=O)[nH]c12` (stereo not given) was tested, and the binding response (% of control) was 113% (inactive). `CN1CCN(/N=C/c2ccc(-c3ccc([N+](=O)[O-])cc3)o2)CC1` was tested, and the binding response (% of control) was 103% (inactive). `COC(=O)c1c(-c2ccsc2)oc2ccc(-c3cc(OC)c(OC)c(OC)c3)cc12` was tested, and the binding response (% of control) was 96% (inactive). `CCCCOC(=O)c1ccc(N2C(=O)CC(N3CCN(C/C=C/c4ccccc4)CC3)C2=O)cc1` (stereo not given) was tested, and the binding response (% of control) was 176% (active). With `COc1ccc(NC(=O)CSc2nc3ccccc3c(=O)n2C)cc1` the binding response (% of control) was 105% (inactive). For `CN(CC(=O)Nc1cccc(F)c1)CC(=O)Nc1cccc([N+](=O)[O-])c1`, the binding response (% of control) was 691% (active). For `NC(=O)c1oc2ccccc2c1NC(=O)CS(=O)(=O)c1ccccc1`, the binding response (% of control) was 106% (inactive). `Cc1cc(C)c(NC(=O)C[N+](C)(C)CC(O)COc2cccc3ccccc23)c(C)c1` (stereo not given) was tested, and the binding response (% of control) was 149% (active). For `O=C(CN1CCOc2ccccc21)N1CCC(Cc2ccccc2)CC1`, the binding response (% of control) was 107% (inactive). In the case of `CCN1/C(=C\c2ccc3ccccc3[n+]2CC)Sc2cc(C)ccc21`, the binding response (% of control) is reported as 20% [inhibitor] (active). `O=C1CC2(CCCC2)Oc2ccc(Cl)cc21` was tested, and the binding response (% of control) was 109% (inactive). `Cc1cccc(C)c1OCC(O)CN1CCCCC1` (stereo not given) was tested, and the binding response (% of control) was 94% (inactive). For `C=CCN1C=C2C(=O)C(C)(OC(=O)CCc3ccccc3)C(=O)C=C2C=C1c1ccc(C#N)cc1` (stereo not given), the binding response (% of control) was 142% (active). With `O=C(NCc1ccccc1)c1onc(CSc2ccncc2)c1C(=O)NCc1ccccc1` the binding response (% of control) was 104% (inactive). For `CN(C)c1nc(Nc2ccc(Cl)c(Cl)c2)nc(N(C)C)n1`, the binding response (% of control) was 98% (inactive). For `CCn1c(NCCc2ccc(OC)c(OC)c2)nc2c1c(=O)n(C)c(=O)n2C`, the binding response (% of control) was 102% (inactive). `N#C/C(=C\c1cccnc1)C(=O)Nc1ccc(SC(F)F)cc1` was tested, and the binding response (% of control) was 107% (inactive). `COc1ccc(NC(=O)Cn2nnc(C(=O)NCCc3ccc(OC)c(OC)c3)c2N)cc1` was tested, and the binding response (% of control) was 2% [inhibitor] (active). With `COc1ccc(C(=O)N2CCCCC2C(=O)Nc2ccc(-n3nc(C)cc3C)cc2)o1` (stereo not given) the binding response (% of control) was 107% (inactive). For `COC(=O)c1c(NC(=O)COC(=O)[C@@H](NS(=O)(=O)c2ccccc2)C(C)C)sc2c1CCC2`, the binding response (% of control) was 1% [inhibitor] (active). In the case of `CCC1=NN2C(=N)/C(=C/c3cc(C)n(-c4ccccc4)c3C)C(=O)N=C2S1`, the binding response (% of control) is reported as 98% (inactive). `COCC(C)NC(=O)COc1nncc2ccccc12` (stereo not given) was tested, and the binding response (% of control) was 40% [inhibitor] (active). With `O=C(NC1CCCC1)C1CCN(C(=O)Nc2cccc(Cl)c2)CC1` the binding response (% of control) was 110% (inactive). For `CCN(CC)CCn1cnc2c1c(=O)[nH]c(=O)n2Cc1ccccc1`, the binding response (% of control) was 104% (inactive). With `COCCNC(=S)Nc1cc(S(=O)(=O)N2CCOCC2)ccc1N1CCCCC1` the binding response (% of control) was 103% (inactive). In the case of `CCOc1ccc(/C=C2\SC(=S)N(NC(=O)c3ccncc3)C2=O)cc1OC`, the binding response (% of control) is reported as 95% (inactive). For `COc1cccc(N(CC(=O)NC2CCCCCC2)S(=O)(=O)c2ccccc2)c1`, the binding response (% of control) was 111% (inactive). In the case of `O=S(=O)(c1ccccc1)c1nc(Cc2ccccc2)oc1N1CCOCC1`, the binding response (% of control) is reported as 102% (inactive). With `O=C(NC1CCN(Cc2ccccc2)CC1)c1ccccc1F` the binding response (% of control) was 101% (inactive). In the case of `COc1ccc(-c2c(NC(=O)c3ccco3)oc3ccc(Cl)cc3c2=O)cc1`, the binding response (% of control) is reported as 104% (inactive). With `Cc1cc2cc(CNC(=O)c3cccs3)ccc2[nH]1` the binding response (% of control) was 55% [inhibitor] (active). `Cc1ccc2c(C)c(C(=O)N(C)Cc3ccncn3)oc2c1C` was tested, and the binding response (% of control) was 98% (inactive). In the case of `CCC(C(=O)OCCN(CC)CC)c1ccccc1` (stereo not given), the binding response (% of control) is reported as 101% (inactive). In the case of `Cn1c(SCc2nc3ccccc3s2)nnc1-c1ccc2c(c1)OCO2`, the binding response (% of control) is reported as 30% [inhibitor] (active).
